High-throughput results (PubChem)
Most compounds without a hit are left out; they make up all but 3.1% or so of the library.
Mac1 fbg inh: blocks human CD11b/CD18 adhesion to fibrinogen | actives 0.54% (n = 93,000) | K562 CD11b/CD18 adhesion to fibrinogen, ATPlite luminescence; Mn2+ added to activate the integrin | P05107+P11215 | AID 1497 | inhibition, % at 10 µM;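 active = primary inhibition of 50% or more at 10 µM, then 40% or more on retest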
ERb coact inh: blocks coactivator binding to human estrogen receptor beta; Q92731; TR-FRET ER-beta LBD / SRC1-Cy5 peptide binding; receptor agonist-loaded with 1 µM estradiol; inhibition, % at 25.6 µM; actives 1.3% (n = 86,000); AID 633;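 active = compounds whose percent inhibition of the receptor-coactivator binding signal exceeds about 50% in the single-dose screen, limit read from the data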;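 note: 0% = receptor plus peptide wells without compound and 100% = peptide-only wells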
ERa SRC1 pot: enhances coactivator binding to human estrogen receptor alpha | P03372 | TR-FRET ERalpha-LBD/SRC-Cy5 coactivator binding, 2 h; 100 = basal binding, no effect | coactivator binding (% of control), % at 25.6 µM | actives 1.3% (n = 86,000) | AID 639; in the data active = activity above about 200%;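 note: binding measured in presence of low estradiol as agonist stimulus; 0% = peptide alone without receptor and 100% = receptor with peptide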
CD11b adhes enh: enhancers of human CD11b/CD18 binding to fibrinogen; P05107+P11215; K562 CD11b/CD18 adhesion to fibrinogen, ATPlite luminescence; activation, % at 10 µM; actives 0.07% (n = 93,000); AID 1499;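 active = 10 µM primary screen giving 50% or more activity, confirmed by 40% or more on retest at that dose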
ERa SRC1 inh: ER-alpha (human) coactivator binding inhibition | P03372 | TR-FRET ER-alpha LBD / SRC-1 peptide, estradiol-bound | inhibition, % at 25.6 µM | actives 1.7% (n = 86,000) | AID 629; in the data active = inhibition above about 50%;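 note: 0% = receptor plus peptide control and 100% = peptide only without receptor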
* = called active by the depositor; x = no result shown; [ ] = another dose, or the depositor's remark.

SMILES | Mac1 fbg inh | ERb coact inh | ERa SRC1 pot | CD11b adhes enh | ERa SRC1 inh
Cc1cc(NC(=O)CSc2nnnn2C)n(-c2ccccc2)n1 | -1 | -2 | 119 | 0 | -2
O=C(CSc1nc2cc(Cl)ccc2s1)NC(=O)NCc1ccco1 | 3 | 43 | 77 | 17 | 57*
CCCCNC(=S)N/N=C/c1ccccc1F | -1 | x | x | 1 | x
C/C(N)=C(/C#N)C(=O)CSc1nc2cc(Cl)ccc2s1 | 12 | x | x | 0 | x
CCC1CCC2(CC1)NC(=O)N(CC(=O)c1c(C)[nH]c3ccccc13)C2=O (centres undefined) | 9 | x | x | 0 | x
O=C(CCCn1c(=S)[nH]c2ccccc2c1=O)N1CCN(c2cccc(Cl)c2)CC1 | -8 | 54*[fluorescence artefact?] | 39 | -6 | 92*
Fc1ccccc1-c1nc(N2CCCCC2)c2ccccc2n1 | 0 | -8 | 78 | 10 | -6
CCOc1ccccc1CNn1nnnc1N | x | -5 | 105 | x | -1
CCc1nnc(NC(=O)c2ccc(-c3ccc(Cl)cc3)o2)s1 | -11 | 42 | 274*[fluorescence artefact?] | 102 | 54*[fluorescence artefact?]
N#Cc1ccsc1NC(=O)CSc1nnc(-c2ccccc2)o1 | -5 | x | x | -1 | x
CC(C)(C)CC(C)(C)NC(=S)NC1CCN(Cc2ccccc2)CC1 | 24 | x | x | -3 | x
Nc1ccc2nc(-c3cccs3)[nH]c2c1 | x | 56*[fluorescence artefact?] | 72 | x | 43
O=C(Nc1ccc2c(c1)OCO2)C1Cc2ccccc2CN1S(=O)(=O)c1cccs1 (centres undefined) | 0 | 41 | 60 | 45 | 79*[fluorescence artefact?]
Cc1ccc(OC(=O)c2cccc(S(=O)(=O)N3CCCC3)c2)c(-n2nc3ccccc3n2)c1 | -25 | x | x | -3 | x
COc1ccc(C)cc1NC(=O)Nc1ccc(Br)cn1 | -35 | 34 | 243* | 49 | 10
N=c1c(C(=O)NCc2ccco2)cc2c(=O)n3ccccc3nc2n1Cc1ccc(Cl)cc1 | 1 | 58*[fluorescence artefact?] | 75 | 40 | 80*[fluorescence artefact?]
Cc1ccc(C(=O)Nc2nc3ccccc3c(=O)s2)cc1 | 42 | 60* | 192 | -7 | 36
O=C(CS(=O)(=O)c1cn(Cc2ccc(Cl)cc2)c2ccccc12)N1CCCC1 | 8 | 51*[fluorescence artefact?] | 86 | -1 | 12
Cc1ccc(Nc2nc(N)nc(CSc3nnnn3-c3ccccc3)n2)cc1 | 10 | 48 | 219*[fluorescence artefact?] | 14 | 62*[fluorescence artefact?]
Cc1ccc(C(C)C)c(OCC(=O)OCc2c(C)noc2C)c1 | 10 | 51*[fluorescence artefact?] | 134 | -2 | -5
CCCCCCCCC[n+]1cccc2c3ccccc3ccc21 | 106* | x | x | -10 | x
Cc1cc(NC(=O)CSc2cn(CCNC(=O)c3ccc(Cl)cc3)c3ccccc23)no1 | 4 | 44 | 58 | -2 | 70*
Cc1ccc(OCc2ccoc2C(=O)O)cc1C | -12 | 66* | 32 | -7 | 62*
O=C(Nc1ccc2c(c1)OCO2)c1cccc2c1C(=O)N(Cc1cccnc1)C2 | -19 | 61* | 32 | -5 | 77*[fluorescence artefact?]
Cc1ccc(OCCn2c(C)c(/C=N/n3cnnc3)c3ccccc32)cc1 | -14 | x | x | 1 | x
SMILES | Mac1 fbg inh | ERb coact inh | ERa SRC1 pot | CD11b adhes enh | ERa SRC1 inh
O=C(NC(=O)c1ccc(Cl)cc1)Nc1cc(N2CCCCC2)ncn1 | x | 65*[fluorescence artefact?] | 243* | x | 72*[fluorescence artefact?]
COc1ccc2cc3cc(C(=O)NCc4ccco4)oc3nc2c1 | -50 | 27 | 107 | 0 | 24
CCC(=O)Nc1ccc(S(=O)(=O)Nc2ncccn2)cc1 | -9 | x | x | -5 | x
Cc1cc(F)ccc1NCc1cccnc1 | x | -2 | 96 | x | -2
COc1ccc2[nH]c(=O)c(C(c3nnnn3C3CCCC3)N3CCN(Cc4ccc5c(c4)OCO5)CC3)cc2c1 (centres undefined) | 9 | -1 | 96 | -2 | 2
COc1cccc2cc(C(C)=O)c(=O)oc12 | -3 | -11 | 109 | 0 | -17
Cc1nc(NC(=O)CSc2nc3cccnc3n2Cc2ccccc2)sc1C | 10 | 33 | 100 | 1 | 35
Cc1cc(C)cc(OCC(=O)Nc2cccc(C(=O)O)c2)c1 | -43 | -1 | 104 | -4 | 1
O=C(CSc1nc(C2CCCCC2)n(-c2ccccc2)n1)NCC(F)(F)F | -7 | x | x | 5 | x
CCc1ccc2oc(-c3cccc(N)c3)nc2c1 | 58 | -9 | 82 | -4 | -5
C=CCn1c(SCc2cc(=O)n3ccsc3n2)nc2sc(C)c(C)c2c1=O | -10 | 33 | 72 | 1 | 57*[fluorescence artefact?]
